Marburg entry inh – inhibitors of Marburg virus binding or cell entry; AID 540276; 1.8% of 300,000 active; Marburg virus pseudotyped entry inhibition, cell reporter; Potency, µM (series often up to 37.8 µM), without a hit: at the highest dose activity change, negative = inhibition, hits mostly inhibitors; calls by dose curve; tested in HEK293 cells; note: potency is the fitted concentration of half-maximal effect; % is set by controls: 0 for no effect and ±100 for the full control effect
Lassa entry inh – Lassa virus entry inhibition; Lassa virus pseudotype entry inhibition, cell reporter; Potency, µM (series often up to 37.9 µM), inactives show top-dose activity change, negative = inhibition, most hits filed as inhibitors; 1.2% of 300,000 active; AID 540256; calls by dose curve; tested in HEK293 cells; note: potency is the fitted concentration of half-maximal effect; % is set by controls: 0 for no effect and ±100 for the full control effect; nearly all actives have a fitted effect of over 50% in size
SARS PLpro yeast – blocks SARS-CoV papain-like protease in a yeast assay | S. cerevisiae expressing SARS-CoV PLpro, growth rescue | Potency, µM (series often up to 32.9 µM), for inactives: top-dose activity, positive = growth rescue, hits mostly activators | 0.19% of 330,000 active | AID 485353; calls by dose curve; note: potency is the fitted concentration of half-maximal effect; 0% is about no effect; nearly all actives have a fitted effect of over 55% in size
FMDV antiviral – foot and mouth disease virus antiviral activity | FMDV antiviral cell-based qHTS | Potency, µM (top dose mostly 57.9 µM), for inactives: at the top dose activity change, negative = inhibition, usual class: inhibitors | 1.2% of 410,000 active | AID 1159524; calls by dose curve; tested in HEK293T cells; note: read-out not given here; potency is the fitted concentration of half-maximal effect; % is set by controls: 0 for no effect and ±100 for the full control effect; nearly all actives have a fitted effect of over 45% in size
HCV inh – blocks hepatitis C virus | Potency, µM (highest dose often 41.8 µM), without a hit: top-dose activity change, negative = inhibition, usual class: inhibitors | 3.4% of 340,000 active | Huh7.5.1 HCVcc-Cre infection, luciferase reporter, 44 h | AID 651820; active = well fitted inhibition curve with a large enough effect; inconclusive = small, poorly fitted or top-dose-only effect, or another doubt; inactive = no such curve, though single readings can be large or run the other way; note: potency is the fitted concentration of half-maximal effect; % is set by controls: 0 for no effect and ±100 for the full control effect
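A cell-based infection assay in which seeded cells (1,000 per well) receive test compound after 4 h, are inoculated with HCVcc-Cre at approximately 0.5 moi, and are incubated 44 h before luminescence detection.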
HCMV inh – blocks human cytomegalovirus replication. HFF cells, HCMV-luciferase reporter, 72 h; stronger effect = lower value. activity change, negative = inhibition, % at 57.5 µM. 4.5% of 410,000 active. AID 1259415; in the data active = activity change below about -60%; inconclusive = no clear call, values can overlap the other calls; inactive = above about -39%; note: % is set by controls: 0 for no effect and ±100 for the full control effect
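Inhibition of viral replication was scored as loss of reporter luminescence in HFFs infected with HCMV-luciferase (MOI 1 PFU/cell) for 72 h; compounds tested at 2 doses, normalized to buffer and Salinomycin controls.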
* = called active by the depositor; [ ] = dose if it differs, or a comment. A selection: hits, their analogues and other compounds. The true share with any hit is near 8%.

Results for Cc1ccccc1C(=O)N1CCN(c2ccc(NC(=O)c3ccco3)cc2Cl)CC1 ?
Marburg entry inh: inconclusive; Lassa entry inh: 10µM*; SARS PLpro yeast: -18%; FMDV antiviral: inconclusive; HCV inh: 11µM*; HCMV inh: 10

Results for CCOC(=O)c1sc(-c2ccccc2)cc1NC(=O)Nc1ccccc1 ?
Marburg entry inh: inconclusive; Lassa entry inh: 4%; SARS PLpro yeast: -44%; FMDV antiviral: -29%; HCV inh: 10µM*; HCMV inh: -36

How did Nc1ccccc1O do in these assays?
SARS PLpro yeast: -1%; FMDV antiviral: -6%; HCV inh: -16%

What do the screens show for `O=C(NCCc1c[nH]c2ccccc12)C1CCC(Cn2c(=S)[nH]c3ccccc3c2=O)CC1` (centres undefined)?
Marburg entry inh: inconclusive; Lassa entry inh: inconclusive; SARS PLpro yeast: -7%; FMDV antiviral: -5%; HCV inh: 4.5µM*; HCMV inh: -68*

What do the screens show for `CCOc1ccc(N2CC(C(=O)Nc3cccc(S(=O)(=O)N4CCCC4)c3)CC2=O)cc1` (centres undefined)?
Marburg entry inh: -20%[46.1 µM]; Lassa entry inh: inconclusive; SARS PLpro yeast: 2%; FMDV antiviral: -6%; HCV inh: 10µM*; HCMV inh: 2

Results for O=Cc1cn(CC(O)Cn2cc(C=O)c3ccccc32)c2ccccc12 ?
Marburg entry inh: inconclusive; Lassa entry inh: 21%; SARS PLpro yeast: -1%; FMDV antiviral: -13%; HCV inh: -6%; HCMV inh: 77

How did COC(=O)C1=C(c2ccccc2OCc2ccccc2)C[C@@H]2CC[C@H]1N2C(=O)NCc1ccc(N(C)C)cc1 do in these assays?
SARS PLpro yeast: 5%; FMDV antiviral: -18%; HCV inh: inconclusive; HCMV inh: inconclusive

Results for C=CCc1c(C)nc2nc(SCC(=O)Nc3cccc(Cl)c3)nn2c1C ?
Lassa entry inh: 8%[46.1 µM]; FMDV antiviral: inconclusive; HCMV inh: inconclusive

What do the screens show for `O=C(CSc1ccccc1)N1CCN(c2ccccn2)CC1`?
Marburg entry inh: 7%[46.1 µM]; Lassa entry inh: -2%; SARS PLpro yeast: -1%; FMDV antiviral: 20%; HCV inh: -12%; HCMV inh: -12

What do the screens show for `CCN(CC)C(=O)c1ccc(NC(=O)c2ccc3c(c2)NC(=O)CS3)cc1`?
Marburg entry inh: 1%; Lassa entry inh: 3%[46.1 µM]; SARS PLpro yeast: 3%; FMDV antiviral: 1%; HCV inh: -1%; HCMV inh: 113

Results for Cc1ccc(CONC(=O)c2ccc(C)cc2)cc1 ?
SARS PLpro yeast: 1%; FMDV antiviral: 58%; HCV inh: -9%; HCMV inh: 7

What do the screens show for `CC=CCCN1C=C(C(=O)OCC)C(c2ccccc2)NC1=O` (centres undefined)?
Marburg entry inh: 41%[14.2 µM]

How did CCC(=O)C1=C(c2ccc(OC)c(OC)c2)N(C(=O)CC)n2c(CC)nnc2S1 do in these assays?
Lassa entry inh: -27%[46.1 µM]; FMDV antiviral: inconclusive; HCMV inh: -63*

What do the screens show for `COc1cccc(Cn2c(=O)n(-c3ccccc3C)c(=O)c3c2c2cc(C)ccc2n3C)c1`?
Lassa entry inh: inconclusive; FMDV antiviral: -24%; HCMV inh: -68*

Results for O=C(COc1ccc2ccccc2c1Br)Nc1ccncc1 ?
Marburg entry inh: inconclusive; Lassa entry inh: inconclusive; SARS PLpro yeast: inconclusive; FMDV antiviral: -19%; HCV inh: inconclusive; HCMV inh: -60*

How did CCOc1ccc(-n2nc3ccc(NC(=O)CC)cc3n2)cc1 do in these assays?
Marburg entry inh: 24%; Lassa entry inh: inconclusive; SARS PLpro yeast: -4%; FMDV antiviral: 44%; HCV inh: inconclusive; HCMV inh: 39

How did COc1ccccc1NS(=O)(=O)c1cccc(NC(=O)c2[nH]c(C)c(C(C)=O)c2C)c1 do in these assays?
SARS PLpro yeast: 0%; FMDV antiviral: -29%; HCV inh: 13µM*; HCMV inh: 0

Source: PubChem
